Values without a mark were called inactive. Activity calls are given as the source filed them. Calls follow the shape of the dose curve; as a rule, active = well fitted curve in the direction sought with a large enough effect in the repeat runs; inconclusive = weak or mixed curves; inactive = flat fitted curve, though single readings scatter.
% is scaled to controls: 0 for no effect and ±100 for the full control effect.

One assay can be described thus: qHTS assay to test for compound auto fluorescence at 590 nm (red) in HEK293 cell free culture (AID 720683). The settings on record: cell-free medium autofluorescence, Ex540/Em590 red; series mostly up to 91.3 µM; fluorescence, % of fluorescent control: at the top concentration. In short, it runs like this: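 Red-channel autofluorescence of compounds in culture medium (DMEM, 10% FBS), no cells, measured at 540/590 nm. Rose Bengal sodium is the reference fluorophore for equivalence.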
With `C[Si]1(C)O[Si](C)(C)O[Si](C)(C)O[Si](C)(C)O1`, the outcome was inactive.

Regarding `CCCCCCCCCCCC(=O)OC`, the compound was classed as inactive.

Regarding `CCc1ccccc1CC`, the call was inactive.

With `OCc1ccccc1`, the compound was called inactive.

Take `C=CCc1ccc(OC)c(OC)c1`: the result was inactive.

As for `C=Cc1ccc(C)cc1`, the compound was called inactive.

As for `O=C(O)c1ccc(C(=O)O)c(C(=O)O)c1`, the compound was called inactive.

On to `CC(=O)OCc1ccco1`, for which the result was inactive.

Consider `CN(C)c1ccc(O)c2c1C[C@H]1C[C@H]3[C@H](N(C)C)C(=O)C(C(N)=O)=C(O)[C@@]3(O)C(=O)C1=C2O`, for which the result was inactive.

In the case of `CCO[Si](CCCN)(OCC)OCC`, the call was inactive.

As to `CN(C)CCOC(=O)COc1ccc(Cl)cc1`, the result was inactive.

In the case of `CC(CCl)OP(=O)(OC(C)CCl)OC(C)CCl` (stereo not drawn), the call was inactive.

Regarding `O=c1[nH]cnc2[nH]ncc12`, the outcome was inactive.

In the case of `COc1ccc(CCC(C)=O)cc1`, the “fluorescence, % of fluorescent control” value is 0.336%.

With `COC(=O)CCCC(=O)OC`, the compound was called inactive.

Regarding `COc1ccc([N+](=O)[O-])cc1N`, the result was inactive.

With `CCCOC(=O)c1ccccc1`, the call was inactive.

Take `O=C(O)c1ccc(S(=O)(=O)N(Cl)Cl)cc1`: the outcome was inactive.

As for `Brc1ccc(Br)c(Br)c1`, the outcome was inactive.

For the compound `NCCCCCCN`, the result was inactive.

As to `CC1(C)NC(=O)NC1=O`, the compound was called inactive.

In the case of `CCNC(=S)NCC`, the call was inactive.

For `CCCCCCCCCCO`, the outcome was inactive.

For `CCOC(=O)c1ccc(N)cc1`, the call was inactive.

Consider `Cc1ccc(C(C)C)c(O)c1`, for which the call was inactive.

For `CC(C)(Oc1ccc(CCNC(=O)c2ccc(Cl)cc2)cc1)C(=O)O`, the compound was classed as inactive.

Turning to `O=C(O)c1cc2ccccc2cc1O`, the result was inactive.

Turning to `C=C(C)[C@H]1CC=C(C)C(=O)C1`, the call was inactive.

Take `CC(=O)CC(C)(C)O`: the compound was classed as inactive.

As for `CN(C)c1ccc(Cc2ccc(N(C)C)cc2)cc1`, the call was inactive.

`Cc1ccc2ncccc2c1`: the outcome was inactive.

In the case of `CSc1ccc(Cl)cc1`, the compound was called inactive.

On to `COc1ccc(OC)cc1`, for which the result was inactive.

For `O=S(=O)(O)c1ccccc1`, the call was inactive.

Consider `CC(C)c1cccc(C(C)C)c1`, for which the call was inactive.

For `COc1ccccc1OCC(O)CO` (stereo not drawn), the compound was classed as inactive.

For the compound `C=CC(C)CCCC(C)(C)O` (stereo not drawn), the call was inactive.

The next assay can be described thus: qHTS assay to test for compound auto fluorescence at 590 nm (red) in HepG2 cell free culture (AID 720684). As to conditions: cell-free medium autofluorescence, red 540/590 nm; series mostly up to 91.3 µM; fluorescence, % of Rose Bengal: at the top concentration. The method, boiled down:
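Cell-free; medium MEM + 10% FBS; compound or DMSO added by pintool; read Ex 540/Em 590 nm; Rose Bengal sodium as red reference fluorophore.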
For `C[Si]1(C)O[Si](C)(C)O[Si](C)(C)O[Si](C)(C)O1`, the compound was classed as inactive.

With `CCCCCCCCCCCC(=O)OC`, the call was inactive.

Consider `CCc1ccccc1CC`, for which the result was inactive.

On to `OCc1ccccc1`, for which the result was inactive.

As to `C=CCc1ccc(OC)c(OC)c1`, the outcome was inactive.

Turning to `C=Cc1ccc(C)cc1`, the outcome was inactive.

Regarding `O=C(O)c1ccc(C(=O)O)c(C(=O)O)c1`, the call was inactive.

`CC(=O)OCc1ccco1`: the outcome was inactive.

Turning to `CN(C)c1ccc(O)c2c1C[C@H]1C[C@H]3[C@H](N(C)C)C(=O)C(C(N)=O)=C(O)[C@@]3(O)C(=O)C1=C2O`, the compound was classed as inactive.

`CCO[Si](CCCN)(OCC)OCC`: the outcome was inactive.

As to `CN(C)CCOC(=O)COc1ccc(Cl)cc1`, the result was inactive.

Turning to `CC(CCl)OP(=O)(OC(C)CCl)OC(C)CCl` (stereo not drawn), the compound was classed as inactive.

With `O=c1[nH]cnc2[nH]ncc12`, the outcome was inactive.

Take `COc1ccc(CCC(C)=O)cc1`: the “fluorescence, % of Rose Bengal” value is -0.183%.

As for `COC(=O)CCCC(=O)OC`, the outcome was inactive.

Take `COc1ccc([N+](=O)[O-])cc1N`: the compound was called inactive.

On to `CCCOC(=O)c1ccccc1`, for which the outcome was inactive.

Turning to `O=C(O)c1ccc(S(=O)(=O)N(Cl)Cl)cc1`, the compound was called inactive.

Regarding `Brc1ccc(Br)c(Br)c1`, the compound was called inactive.

`NCCCCCCN`: the compound was called inactive.

In the case of `CC1(C)NC(=O)NC1=O`, the compound was called inactive.

In the case of `CCNC(=S)NCC`, the call was inactive.

Take `CCCCCCCCCCO`: the compound was called inactive.

For `CCOC(=O)c1ccc(N)cc1`, the outcome was inactive.

For the compound `Cc1ccc(C(C)C)c(O)c1`, the outcome was inactive.

Consider `CC(C)(Oc1ccc(CCNC(=O)c2ccc(Cl)cc2)cc1)C(=O)O`, for which the call was inactive.

With `O=C(O)c1cc2ccccc2cc1O`, the result was inactive.

For the compound `C=C(C)[C@H]1CC=C(C)C(=O)C1`, the result was inactive.

As for `CC(=O)CC(C)(C)O`, the compound was called inactive.

On to `CN(C)c1ccc(Cc2ccc(N(C)C)cc2)cc1`, for which the compound was classed as inactive.

In the case of `Cc1ccc2ncccc2c1`, the compound was called inactive.

In the case of `CSc1ccc(Cl)cc1`, the outcome was inactive.

For the compound `COc1ccc(OC)cc1`, the compound was classed as inactive.

As for `O=S(=O)(O)c1ccccc1`, the call was inactive.

Consider `CC(C)c1cccc(C(C)C)c1`, for which the result was inactive.

Regarding `COc1ccccc1OCC(O)CO` (stereo not drawn), the compound was called inactive.

Consider `C=CC(C)CCCC(C)(C)O` (stereo not drawn), for which the result was inactive.

The next assay in a line: qHTS assay to test for compound auto fluorescence at 460 nm (blue) in HepG2 cell free culture (AID 720685). The settings on record: Cell-free culture medium, blue autofluorescence 405/460 nm; series mostly up to 91.3 µM; fluorescence, % of fluorescent control: at the top concentration. The method, boiled down: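 Cell-free plates of MEM plus 10% FBS received 23 nL compound or DMSO vehicle; blue-channel (405/460 nm) intensity scored against triamterene as reference fluorophore.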
A general note: In qHTS, concentration-response curves come from the screen itself.
On to `OCc1ccccc1`, for which the compound was classed as inactive.

Take `C=Cc1ccc(C)cc1`: the compound was called inactive.

With `O=C(O)c1ccc(C(=O)O)c(C(=O)O)c1`, the compound was called inactive.

`COc1ccc(CCC(C)=O)cc1`: the “fluorescence, % of fluorescent control” value was -0.0068%.

In the case of `O=C(O)c1ccc(S(=O)(=O)N(Cl)Cl)cc1`, the compound was classed as inactive.

As for `CC1(C)NC(=O)NC1=O`, the result was inactive.

Regarding `CCNC(=S)NCC`, the result was inactive.

For `Cc1ccc(C(C)C)c(O)c1`, the compound was classed as inactive.

Consider `CC(=O)CC(C)(C)O`, for which the call was inactive.

Regarding `CN(C)c1ccc(Cc2ccc(N(C)C)cc2)cc1`, the compound was classed as inactive.

With `Cc1ccc2ncccc2c1`, the call was inactive.

In the case of `O=S(=O)(O)c1ccccc1`, the compound was classed as inactive.

Consider `CC(C)c1cccc(C(C)C)c1`, for which the outcome was inactive.

The next assay is described as follows: qHTS assay to test for compound auto fluorescence at 535 nm (green) in HepG2 cell free culture (AID 720686). The settings on record: Cell-free medium, green autofluorescence 485/535 nm; series mostly up to 91.3 µM; fluorescence, % of fluorescein control: at the top concentration.
Consider `C=CCc1ccc(OC)c(OC)c1`, for which the compound was called inactive.

On to `CN(C)c1ccc(O)c2c1C[C@H]1C[C@H]3[C@H](N(C)C)C(=O)C(C(N)=O)=C(O)[C@@]3(O)C(=O)C1=C2O`, for which the result was inactive.

On to `CCO[Si](CCCN)(OCC)OCC`, for which the outcome was inactive.

As for `CN(C)CCOC(=O)COc1ccc(Cl)cc1`, the compound was called inactive.

As for `CC(CCl)OP(=O)(OC(C)CCl)OC(C)CCl` (stereo not drawn), the compound was called inactive.

As to `O=c1[nH]cnc2[nH]ncc12`, the result was inactive.

In the case of `COc1ccc(CCC(C)=O)cc1`, the “fluorescence, % of fluorescein control” value is 0.0469%.

For `COc1ccc([N+](=O)[O-])cc1N`, the compound was classed as inactive.

For the compound `CCCOC(=O)c1ccccc1`, the call was inactive.

With `NCCCCCCN`, the compound was called inactive.

For the compound `CCNC(=S)NCC`, the compound was classed as inactive.

As to `CCCCCCCCCCO`, the compound was classed as inactive.

Consider `CC(C)(Oc1ccc(CCNC(=O)c2ccc(Cl)cc2)cc1)C(=O)O`, for which the result was inactive.

Regarding `C=C(C)[C@H]1CC=C(C)C(=O)C1`, the result was inactive.

Turning to `COc1ccc(OC)cc1`, the compound was called inactive.

On to `COc1ccccc1OCC(O)CO` (stereo not drawn), for which the call was inactive.

The values are drawn from PubChem BioAssay (Tox21).
